Sm TGR inh = qHTS Assay for the Inhibitors of Schistosoma Mansoni Peroxiredoxins; Schistosoma mansoni thioredoxin glutathione reductase (TGR), Q962Y6; Potency, µM (doses to about 114 µM), for the others: at the highest dose activity change, negative = inhibition, most hits filed as inhibitors; hit rate 3% among 360,000; purified TGR, DTNB reduction, TNB absorbance 405 nm; AID 485364, 2010; note: potency is the fitted concentration of half-maximal effect; % is set by controls: 0 for no effect and ±100 for the full control effect; nearly all actives have a fitted effect of over 60% in size
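Kinetic colorimetric format: TGR-catalysed, NADPH-driven DTNB reduction monitored via TNB absorbance. Enzyme dispensed at 20 nM; compound exposure 15 min at room temperature before reaction start.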
Cycloheximide cs = Cycloheximide Counterscreen for Small Molecule Inhibitors of Shiga Toxin. max response, %. cell reporter, cycloheximide protein synthesis inhibition counterscreen. hit rate 12% among 300,000; in the data active = max response mostly above about 13%, no sharp cut-off; inactive = mostly below about 14%; note: read at 38.3 µM for the half of the compounds with a filed dose; 0% is about no effect
TbPYK inhibitor = qHTS of Trypanosoma Brucei Inhibitors. hit rate 0.12% among 410,000. TbPYK enzyme, Kinase-Glo Plus ATP luminescence, 45 min. pyruvate kinase (Trypanosoma brucei), Q57TT1. Potency, µM (top dose mostly 76.8 µM), for the others: at the highest dose activity, negative = inhibition, hits mostly inhibitors; note: potency is the fitted concentration of half-maximal effect; % is set by controls: 0 for no effect and ±100 for the full control effect; nearly all actives have a fitted effect of over 50% in size
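ADP (130 uM final) triggers the TbPYK reaction after compound addition; incubation is 45 min at room temperature. Kinase-Glo Plus is then added and luminescence imaged. Normalized data are fitted to concentration-effect curves.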
Shiga toxin inh = A qHTS for Small Molecule Inhibitors of Shiga Toxin; AID 2315, 2010; Vero cells, Shiga toxin protein synthesis inhibition reporter; hit rate 9.2% among 290,000; inhibition, % at 38.7 µM; in the data active = inhibition mostly above about 28%, no sharp cut-off; inactive = mostly below about 43%; note: 0% is about no effect
LmPK inhibitor = qHTS Assay for Inhibitors of Leishmania Mexicana Pyruvate Kinase (LmPK); Q27686; purified LmPK, Kinase-Glo ATP luminescence, 1 h; Potency, µM (titrated, usually from 57.5 µM), without a hit: at the highest dose activity change, negative = inhibition, usual class: inhibitors; hit rate 0.37% among 290,000; note: potency is the fitted concentration of half-maximal effect; % is set by controls: 0 for no effect and ±100 for the full control effect
Target sequence (Q27686 whole entry, looked up): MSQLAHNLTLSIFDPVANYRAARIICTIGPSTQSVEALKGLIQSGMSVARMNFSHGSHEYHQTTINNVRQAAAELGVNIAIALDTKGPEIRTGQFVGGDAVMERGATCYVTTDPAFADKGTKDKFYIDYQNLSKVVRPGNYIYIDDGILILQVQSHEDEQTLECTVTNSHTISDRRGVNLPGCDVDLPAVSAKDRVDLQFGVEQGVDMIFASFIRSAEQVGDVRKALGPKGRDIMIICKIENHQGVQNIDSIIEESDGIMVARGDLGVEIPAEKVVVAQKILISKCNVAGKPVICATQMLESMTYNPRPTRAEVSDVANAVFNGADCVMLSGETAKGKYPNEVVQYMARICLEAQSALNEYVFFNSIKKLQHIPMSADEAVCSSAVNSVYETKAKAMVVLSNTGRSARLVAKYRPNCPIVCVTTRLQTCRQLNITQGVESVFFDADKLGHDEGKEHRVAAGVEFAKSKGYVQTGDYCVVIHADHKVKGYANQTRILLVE
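qHTS format; LmPK 0.1 nM; substrates PEP 0.5 mM and ADP 0.1 mM. One-hour room-temperature incubation, then coupled luciferase luminescence; 0.5 nM enzyme wells mark activation.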
Giardia FBPA inh = qHTS Assay for Inhibitors of Fructose-1,6-bisphosphate Aldolase from Giardia Lamblia; A8B2U2; purified Giardia FBPA; Potency, µM (series often up to 59.6 µM), for the others: at the highest dose activity, negative = inhibition, actives largely listed as inhibitors; hit rate 0.71% among 290,000; AID 2451, 2010; note: potency is the fitted concentration of half-maximal effect; % is set by controls: 0 for no effect and ±100 for the full control effect; nearly all actives have a fitted effect of over 55% in size
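Giardia FBPA (40 nM reagent) was preincubated 10 min at RT with compound (up to 57.5 uM final), then substrate plus GAPDH/TPI/NAD/arsenate coupling system with diaphorase/resazurin was added; resorufin fluorescence (525/598 nm) was read after 20 min.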
The depositor's hits bear a star. The entries come from a sample that favours hits as a whole. Unless noted, calls come from the whole dose curve; as a rule, active = well fitted curve in the direction sought with a large enough effect; inconclusive = small, poorly fitted or top-dose-only effect, or another doubt; inactive = no such curve, though single readings can be large; an effect the other way counts as inactive or inconclusive.

CCOc1ccccc1NC(=O)c1cc2cc(C)ccc2n1C was read as Sm TGR inh 6.8% and TbPYK inhibitor 11.4%.
`CCCSc1ccc([C@@H]2[C@@H]3C(=O)N(C)C(=O)[C@@H]3[C@]3(C(=O)OC)CCCN23)cc1OC` gave Sm TGR inh 20µM* and TbPYK inhibitor -18.8%.
Screening COc1ccccc1CNC(=O)CN1N=C(c2ccccc2)CCC1=O returned Sm TGR inh 2.5% and TbPYK inhibitor 0.5%.
`CCc1ccc(Nc2nnc(SCC(=O)Nc3cccc(S(=O)(=O)NC4=NCCCCC4)c3)s2)cc1` gave Sm TGR inh 0.7%, Cycloheximide cs 49.1*, TbPYK inhibitor -14.9%, Shiga toxin inh active, LmPK inhibitor 1.9% and Giardia FBPA inh -1.0%.
Cc1ccc(S(=O)(=O)N2CCCCC2)cc1C(=O)NCCCN1CCOCC1 was read as Sm TGR inh 28.3%, Cycloheximide cs -4.9, TbPYK inhibitor -7.6%, Shiga toxin inh -11.9 and LmPK inhibitor -14.0%.
Screening Cc1cc(C)n2cnnc2n1 returned Sm TGR inh 3.1%, Cycloheximide cs 0.6, TbPYK inhibitor -7.7%, Shiga toxin inh -1.8, LmPK inhibitor -2.3% and Giardia FBPA inh -1.4%.
Cc1ccc(-c2nnc(SCC(=O)N3CCCc4ccccc43)o2)cc1 was read as Sm TGR inh -2.1% and TbPYK inhibitor 2.5%.
COC(=O)Cn1c(=NC(=O)c2ccc([N+](=O)[O-])s2)sc2cc(Br)ccc21 was read as Sm TGR inh -2.3%, Cycloheximide cs 15.4*, Shiga toxin inh 39.3, LmPK inhibitor -2.1% and Giardia FBPA inh 2.0%.
Cc1cc2c(C)nc(N/N=C/c3ccc(F)cc3)nc2o1 was read as Sm TGR inh -5.1%, Cycloheximide cs 17.9*, TbPYK inhibitor -7.4%, Shiga toxin inh 25.1, LmPK inhibitor -0.2% and Giardia FBPA inh -27.7%.
For Cc1cc(-c2ccc(N=Nc3c(S(=O)(=O)O)cc4cc(S(=O)(=O)O)cc(N)c4c3O)c(C)c2)ccc1N=Nc1c(S(=O)(=O)O)cc2cc(S(=O)(=O)O)cc(N)c2c1O the results were Sm TGR inh -9.2% and TbPYK inhibitor inconclusive.
Screening CCCn1c2ccccc2c2cnn(CC(=O)N(Cc3ccccc3)C(C)C)c(=O)c21 returned Sm TGR inh 2.8% and TbPYK inhibitor 1.4%.
Screening Cc1nc(SCc2ccc(Cl)cc2)ncc1C(=O)O returned Sm TGR inh -8.7%, Cycloheximide cs 13.9, TbPYK inhibitor -18.8%, Shiga toxin inh 59.6*, LmPK inhibitor 0.1% and Giardia FBPA inh 13.7%.
Screening COC(=O)c1cc2oc3ccccc3c2n1Cc1c(F)cccc1Cl returned Sm TGR inh -4.0% and TbPYK inhibitor 2.2%.
Screening CCOc1ccc(NC(=S)Nc2ccc(Br)cc2Cl)cc1 returned Sm TGR inh -26.7%, Cycloheximide cs -1.2, TbPYK inhibitor -2.6%, Shiga toxin inh 16.0, LmPK inhibitor -1.4% and Giardia FBPA inh -6.5%.
Screening CCCN(C(=O)c1c(C)oc2ncnc(N3CCOCC3)c12)c1ccc(Cl)c(Cl)c1 returned Sm TGR inh -4.0% and TbPYK inhibitor 1.9%.
For Fc1cccc(Cc2c(-c3ccco3)nc3ccc(Br)cn23)c1 the results were TbPYK inhibitor 25.1µM*.
CCCCC12CN3CCN(CC(C3)/C1=N\NC(=O)c1ccccc1N)C2 was read as Sm TGR inh 1.3%, Cycloheximide cs 46.1*, TbPYK inhibitor 5.6%, Shiga toxin inh 82.9*, LmPK inhibitor -4.3% and Giardia FBPA inh 2.7%.
For Cc1ccoc1C(=O)Nc1ccc2ccccc2c1 the results were Sm TGR inh -3.1%, Cycloheximide cs 41.0*, TbPYK inhibitor -18.5%, Shiga toxin inh 63.0, LmPK inhibitor -29.7% and Giardia FBPA inh -7.8%.
For Cc1c(Cl)cccc1NC(=O)Nc1cc(C(C)(C)C)on1 the results were Sm TGR inh 4.9%, Cycloheximide cs 6.3, TbPYK inhibitor -9.8%, Shiga toxin inh 26.1, LmPK inhibitor 5.8% and Giardia FBPA inh -10.5%.
Screening O=C(Nc1ccc2c(c1)CCC2)c1cnccn1 returned Sm TGR inh -23.3%, Cycloheximide cs 45.9*, TbPYK inhibitor 0.5%, Shiga toxin inh 108.9*, LmPK inhibitor inconclusive and Giardia FBPA inh -1.5%.
Screening COc1ccccc1N=c1oc2cc(O)ccc2cc1C(N)=O returned Sm TGR inh -0.4%, Cycloheximide cs 13.6*, TbPYK inhibitor -3.0%, Shiga toxin inh 18.5, LmPK inhibitor -15.6% and Giardia FBPA inh 10.4%.
COC(=O)C1=C(C)NC(=O)/C1=C\c1cc(C)n(-c2ccc(F)cc2)c1C was read as Cycloheximide cs -3.4, TbPYK inhibitor 1.2%, Shiga toxin inh -10.3, LmPK inhibitor -1.2% and Giardia FBPA inh inconclusive.
Screening Cc1cc([N+](=O)[O-])nn1CC(=O)N/N=C/c1ccccc1O returned Sm TGR inh 14.9%, Cycloheximide cs 23.8*, TbPYK inhibitor -0.6%, Shiga toxin inh 57.5*, LmPK inhibitor -0.6% and Giardia FBPA inh 15.1%.
`CCN(CC)C(=O)Cn1nnc(-c2ccc(C)o2)n1` gave Sm TGR inh 25.1µM*, Cycloheximide cs -1.1, TbPYK inhibitor -11.7%, Shiga toxin inh -8.2, LmPK inhibitor 1.4% and Giardia FBPA inh -5.0%.
Screening Oc1ccc2ccccc2c1CN1CC2CCC(CC2)C1 returned TbPYK inhibitor -0.9%.
`COc1ccccc1C(=O)Nc1nc2ccc(S(C)(=O)=O)cc2s1` gave Sm TGR inh -0.6%, Cycloheximide cs 17.2*, TbPYK inhibitor -4.5%, Shiga toxin inh active, LmPK inhibitor 0.6% and Giardia FBPA inh 4.6%.
For CC(C)Oc1ccc(N2C(=O)c3ccccc3C2=O)cc1 the results were Sm TGR inh 4.6%, Cycloheximide cs 17.6*, TbPYK inhibitor 7.5%, Shiga toxin inh 34.9, LmPK inhibitor -3.1% and Giardia FBPA inh 3.9%.
For CCOc1ccc(NC(=O)CCc2c(C)nn(-c3ccc(N4CCCCC4)nn3)c2C)cc1 the results were Sm TGR inh -5.1%, Cycloheximide cs 27.2*, TbPYK inhibitor -1.8%, Shiga toxin inh 44.9* and LmPK inhibitor -9.0%.
